# Assay results taken from the supplement of paper PMC3334620.
# Over roughly 33,000 sequences, “E-score (-0.5 to 0.5)” has its median near -0.032; the highest 2% begin near 0.36. The sample as a whole holds a higher share of the highest values than the screen did.
# Molecular target: T1, Sko1 (UniProt Q02100)
# T1 sequence: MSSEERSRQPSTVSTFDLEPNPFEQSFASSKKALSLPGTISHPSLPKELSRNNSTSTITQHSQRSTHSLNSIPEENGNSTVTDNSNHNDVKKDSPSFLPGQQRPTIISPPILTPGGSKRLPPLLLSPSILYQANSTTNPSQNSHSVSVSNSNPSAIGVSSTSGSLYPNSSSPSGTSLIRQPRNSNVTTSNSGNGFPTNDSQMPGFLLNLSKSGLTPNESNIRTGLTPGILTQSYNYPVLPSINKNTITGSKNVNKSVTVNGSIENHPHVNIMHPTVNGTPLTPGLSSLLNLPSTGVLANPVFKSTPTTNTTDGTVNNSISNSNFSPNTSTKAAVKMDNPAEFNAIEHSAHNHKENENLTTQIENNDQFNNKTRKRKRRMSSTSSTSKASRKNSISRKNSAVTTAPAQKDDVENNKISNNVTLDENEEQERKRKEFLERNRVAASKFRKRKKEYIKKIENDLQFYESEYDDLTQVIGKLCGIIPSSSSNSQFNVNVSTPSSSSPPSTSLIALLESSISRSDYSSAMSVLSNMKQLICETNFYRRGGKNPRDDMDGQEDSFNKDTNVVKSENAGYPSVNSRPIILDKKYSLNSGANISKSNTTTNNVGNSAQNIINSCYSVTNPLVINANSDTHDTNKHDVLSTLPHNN
# Assay: PBM E-score (8-mer binding enrichment) (E-score (-0.5 to 0.5)); higher = stronger / more preferred TF binding
# Conditions: protein concentration: 200 nM; construct: GST-full length
# Procedure: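 Universal 'all 10-mer' protein binding microarrays (Agilent AMADID 015681) probed with GST-tagged S. cerevisiae TFs (full-length or DBD) made by in vitro transcription/translation (PURExpress), about 100-200 nM. Bound TF was detected with fluorescent anti-GST. Each ungapped 8-mer (which stands for itself and its reverse complement) is scored by the PBM enrichment score (E-score), a modified Wilcoxon-Mann-Whitney statistic from -0.5 to +0.5, computed with the Universal PBM Analysis Suite. Scale: above 0.35 generally sequence-specific binding.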
row,Sequence,PBM E-score
1,CTACGCAA,0.414
2,AGGTTTAT,0.0336
3,CCCTAAAG,-0.213
4,GCGTCGTA,0.234
5,GCGTCAGA,0.364
6,GCGTATCC,0.142
7,AATACGAA,0.324
8,AGCGCGAT,-0.0488
9,AATACGAG,0.244
10,CTCCAGGA,-0.0718
11,AGAGCAGG,-0.126
12,CACGTCTA,0.314
13,AGGTAAAT,0.131
14,GTCATGAC,0.392
15,CAATGACG,0.486
16,ACGACGTA,0.446
17,AAATTCTG,0.052
18,CTTTGGGC,-0.121
19,ACGCGGCT,0.124
20,GGTGACGA,0.422
21,AAGACGCG,-0.115
22,ATCACTCA,0.0754
23,ATCATTAA,0.239
24,CACTCCTC,-0.168
25,CGGCTACG,0.243

row,Sequence,PBM E-score
1,CCGTGTCA,-0.186
2,CTGACATC,0.21
3,CATTGACG,0.412
4,CCGTCTGC,-0.109
5,ACTACGGA,-0.036
6,AGCCGTAT,-0.0778
7,CACTATAG,-0.00316
8,ATTACGCC,0.338
9,GGCACGCA,-0.00979
10,AGCGTCAC,0.252
11,ACGTAAGC,0.455
12,GGCGTGCA,-0.0639
13,AAGACCCC,-0.274
14,GTTGCGGA,0.0145
15,CCACGTCC,0.109
16,GCGATGAC,0.374
17,CCCGTAAC,-0.105
18,AGTACGGC,-0.101
19,AGCGAAGC,-0.0755
20,TAAAGAGA,0.0871
21,CTGACGGA,0.0532
22,CCGTATTA,0.152
23,CTGGTCTC,-0.342
24,CCGGTCAA,-0.12
25,TCCTAACA,0.0335

row,Sequence,PBM E-score
1,ACTCGTCA,0.404
2,AACGTTAG,0.176
3,GCGTGCGA,-0.0187
4,CTCGGCGA,-0.0899
5,GAGCTACC,-0.212
6,CTGGCAAC,-0.23
7,AACCACGC,0.111
8,ATGTGTTG,0.203
9,GAAATGGC,0.00268
10,ATGATGCC,0.244
11,CGAGTGGA,-0.154
12,ATGGCGTA,0.449
13,CCGATTCC,-0.0807
14,CTTGCGTA,0.423
15,AAAGCTTA,0.141
16,AGTCACGC,0.167
17,CTCGTAGC,-0.0204
18,CATTGACA,-0.0852
19,CAATCTGG,-0.104
20,AGTACGGA,-0.0994
21,CACACTAC,0.0507
22,CGTTTAAA,0.277
23,AACTGACG,0.363
24,GGTAGATA,0.0735
25,CTCCGTAA,0.0488

row,Sequence,PBM E-score
1,CAGGGTCG,-0.241
2,ACGTGGCG,0.368
3,AGCCGCAG,-0.223
4,AGTATGCA,-0.0795
5,GGGCGTAA,-0.0261
6,ATGTAATG,0.321
7,ACGTTAAG,0.325
8,AACGTCTG,0.239
9,ACACTACT,-0.0134
10,ACATAGGG,-0.181
11,CTTTTTAA,0.112
12,GCGTAATA,0.421
13,CAGATGGA,-0.0703
14,ATCTTGCC,-0.0574
15,GCGTAGAC,0.0511
16,AGCGTAAA,0.189
17,ACAACTAA,0.161
18,ACGATTTA,0.328
19,ACGGAAAT,0.226
20,CCTATGCC,-0.3
21,GAGAGCCA,-0.118
22,TTACGCAA,0.466
23,TGGCCCAA,-0.0707
24,AGTATGAC,0.376
25,CGTCACCC,0.409

row,Sequence,PBM E-score
1,ACATTACT,0.0825
2,AGGGGAGC,-0.294
3,ACGTACAC,0.444
4,CTGGTACA,-0.00751
5,AGATACCC,-0.0725
6,CTTGATGC,-0.116
7,ATCACATA,0.3
8,CGTGACGC,0.422
9,ACGTACCG,0.372
10,AGTGACAT,0.361
11,CAGTGACG,0.408
12,ACGATGTA,0.226
13,ACGCAACG,0.377
14,TACGTGCA,0.423
15,CATAATAC,0.3
16,CCGTGACG,0.396
17,GGTGCGTA,0.299
18,CACGTGCA,0.329
19,ACGTTATA,0.426
20,ATGGGTCG,-0.179
21,CAAAGAAG,-0.00535
22,GAACGACC,-0.306
23,AAGCACGT,0.389
24,AACCTACC,-0.193
25,ACCACGTG,0.362

row,Sequence,PBM E-score
1,ATTACTCG,0.204
2,ACGTCTCG,0.24
3,CTCAGTTA,-0.0515
4,GCATGCCA,-0.187
5,ACGCTCAA,0.0466
6,AAGTAAAG,-0.152
7,AGCATCCA,-0.238
8,AACAGTGG,-0.244
9,GGTGAGCA,-0.0791
10,GTCATATA,0.373
11,CAATTACG,0.455
12,AAGTCAGT,-0.0135
13,GTCATTGA,0.416
14,AGAATGAC,0.377
15,CTTGCTTC,0.0228
16,ACAACGTA,0.416
17,GCCGTAGC,-0.328
18,AAGACGGC,-0.219
19,CCGCCATA,-0.182
20,GTGTAATA,0.221
21,GAAACGAA,0.115
22,CCCAATAC,0.0194
23,TCATAGAA,0.219
24,AAGTCGAC,0.0592
25,CATACGTC,0.466

row,Sequence,PBM E-score
1,ACGACGCC,0.0289
2,CATACGGC,-0.0208
3,ACCCACGC,-0.0576
4,CGTACGAA,0.269
5,CGGTTAAC,0.0142
6,AGAGTAGC,-0.00834
7,AATGCCCA,-0.173
8,CGGTGACC,-0.172
9,ATGACGGA,0.419
10,GCCTTAGC,-0.113
11,CCAGAGAA,0.0433
12,CTTGTGCA,-0.154
13,AACACAAA,0.0722
14,CAGCATGC,-0.0382
15,CGAAAAGA,0.163
16,ACGTGAGT,0.331
17,ATGCTCGA,0.00694
18,GGCTCACA,-0.118
19,AGTGACCC,-0.23
20,ACGTCGCG,0.356
21,ATGTAATC,0.313
22,CAATGATG,0.381
23,CACTTACC,0.109
24,ATGTCACA,0.324
25,AAAGTAAC,0.0224

row,Sequence,PBM E-score
1,AACGTGAC,0.277
2,ACTGCGTC,0.284
3,AGTCATCC,-0.0488
4,GCCAGCAA,-0.205
5,TCTCGTAA,0.276
6,CGCGGAAC,-0.165
7,CTCATGAC,0.285
8,ACTTCGAT,0.0534
9,AAGTGGTG,-0.113
10,TATAGAAA,0.0683
11,CCACACAG,-0.208
12,CGGACGCA,-0.121
13,CGCTTGCA,-0.102
14,CGCTGTGC,-0.202
15,AGGTACTC,-0.109
16,CGTATGAC,0.445
17,TTCGTAAA,0.32
18,CTTTGGGA,-0.187
19,TGCGTACA,0.36
20,CATTGGTC,-0.282
21,CGACCGCA,-0.266
22,ATCGGTGC,0.105
23,GTACCTGA,0.16
24,CTTCGGTC,-0.0632
25,GACACGGA,-0.224

row,Sequence,PBM E-score
1,GTGTCCAA,0.142
2,CACGTCTC,0.134
3,GTGACACA,0.145
4,AACGAAAT,0.261
5,ATCTGGGA,-0.147
6,CTGCGTAC,0.149
7,CGTCAGGC,0.272
8,ATAATACC,0.138
9,AGCTATAT,0.172
10,AACGTAGT,0.414
11,TCTCGTCA,0.365
12,CGACGAAG,0.00357
13,ATACGTTG,0.391
14,CTCACGCA,0.28
15,CGGTAGCC,0.0295
16,CTTCAGCA,-0.0157
17,AACTGACA,0.183
18,AATCGTTA,0.23
19,CCGTGTGA,-0.0471
